Results published in PubChem BioAssay.
The source made the active and inactive calls.

Legend:
[1] = E. coli DRC41 culture turbidity changes, primary screen, E. coli filamentation inducer project, strain DRC41, OD650, 48 h (AID 1152);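 note: E. coli MC1000 strain DRC41 lacking acrAB efflux pump and sulA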; details: E. coli DRC41 (acrAB sulA), higher = more signal, called active from +8 up or from −8 down
[2] = small-molecule binders of probe aLefty1, primary screen, biochemical, small-molecule microarray, 635/667 nm fluorescence (AID 1153); details: higher = more signal;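 note: score merges spot fluorescence with signal-to-noise ratio from the scanned slide images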
[3] = PSAC antagonists in infected red cells, primary screen, cell-based, P. falciparum Indochina, OD700, 1 h (AID 1154); details: P. falciparum Indochina infected RBC osmotic lysis, higher = more signal, called active from +8 up or from −8 down
[4] = PSAC antagonists in infected red cells, primary screen, cell-based, P. falciparum Indochina, OD700, 2 h (AID 1155);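 note: lysis reports solute entry through the parasite surface anion channel PSAC; channel blockers reduce lysis of infected cells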; details: P. falciparum Indochina infected erythrocytes, osmotic lysis OD700; higher = more signal, called active from +8 up or from −8 down
[5] = osmotic lysis modulators in infected erythrocytes, primary screen, PSAC antagonist project, cell-based, P. falciparum Indochina, OD700, 3 h (AID 1156); details: higher = more signal, called active from +8 up or from −8 down
[6] = PSAC antagonists in infected red cells, primary screen, cell-based, P. falciparum Indochina, OD700, 18 h (AID 1157); details: P. falciparum Indochina infected erythrocytes, osmotic lysis OD700, 18 h; higher = more signal, called active from +8 up or from −8 down
[7] = modulators of S6 phosphorylation in cells, primary screen, cell-based, A549, cytoblot, luminescence, serum-stimulated (AID 1158); details: A549 phospho-S6 cytoblot, 5 h, higher = more signal;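 note: serum-stimulated A549 lung adenocarcinoma cells; signal is phosphorylated S6 detected by cytoblot immunostaining with HRP secondary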
[8] = biological target: NADPH oxidase 2 (Homo sapiens) (UniProt P04839); assay: NOX2-dependent H2O2 signal modulators, primary screen, NOX inhibitor project, cell-based, HEK293-NOX2, PMA-stimulated, Amplex Red fluorescence (AID 1159); details: 45 min, higher = more signal, called active from +8 up or from −8 down; note: test concentration not given here
Sequence of NADPH oxidase 2 (Homo sapiens) (P04839 whole entry, looked up): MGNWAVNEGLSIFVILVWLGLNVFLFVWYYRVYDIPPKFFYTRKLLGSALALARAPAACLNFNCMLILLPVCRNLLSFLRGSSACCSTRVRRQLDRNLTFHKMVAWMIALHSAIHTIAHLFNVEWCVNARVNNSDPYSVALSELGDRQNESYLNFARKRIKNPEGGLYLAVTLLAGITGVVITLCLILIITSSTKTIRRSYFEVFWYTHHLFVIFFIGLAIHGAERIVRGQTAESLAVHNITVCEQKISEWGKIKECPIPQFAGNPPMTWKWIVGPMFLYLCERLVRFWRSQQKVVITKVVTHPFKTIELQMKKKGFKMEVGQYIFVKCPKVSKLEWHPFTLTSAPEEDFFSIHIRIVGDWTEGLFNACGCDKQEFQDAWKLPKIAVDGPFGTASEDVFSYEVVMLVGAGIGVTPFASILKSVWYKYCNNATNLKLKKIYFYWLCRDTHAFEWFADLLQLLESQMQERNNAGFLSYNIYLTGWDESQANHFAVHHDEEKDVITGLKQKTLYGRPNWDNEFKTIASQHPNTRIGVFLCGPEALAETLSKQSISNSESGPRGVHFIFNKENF

[9] = biological target: NADPH oxidase 4 (Homo sapiens) (UniProt Q9NPH5); assay: NOX4-dependent H2O2 signal modulators, primary screen, NOX inhibitor project, cell-based, HEK293-NOX4, tetracycline-induced, Amplex Red fluorescence (AID 1160); details: 45 min, higher = more signal, called active from +8 up or from −8 down
Sequence of NADPH oxidase 4 (Homo sapiens) (Q9NPH5 whole entry, looked up): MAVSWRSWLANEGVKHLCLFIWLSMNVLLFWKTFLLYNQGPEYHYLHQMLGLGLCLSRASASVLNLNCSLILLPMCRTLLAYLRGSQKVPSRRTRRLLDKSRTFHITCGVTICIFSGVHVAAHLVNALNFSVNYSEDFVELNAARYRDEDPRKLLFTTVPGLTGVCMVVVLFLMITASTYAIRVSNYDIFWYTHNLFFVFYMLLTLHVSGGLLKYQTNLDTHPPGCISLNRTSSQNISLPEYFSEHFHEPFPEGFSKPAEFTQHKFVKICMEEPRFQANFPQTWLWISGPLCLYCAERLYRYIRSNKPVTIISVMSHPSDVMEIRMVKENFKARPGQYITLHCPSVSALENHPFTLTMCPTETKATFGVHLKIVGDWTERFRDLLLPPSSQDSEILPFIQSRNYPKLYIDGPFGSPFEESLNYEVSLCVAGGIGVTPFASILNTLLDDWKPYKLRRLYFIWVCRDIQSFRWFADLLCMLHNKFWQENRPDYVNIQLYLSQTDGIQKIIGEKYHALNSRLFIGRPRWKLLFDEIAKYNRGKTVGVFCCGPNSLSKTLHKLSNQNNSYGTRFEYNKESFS

[10] = biological target: NADPH oxidase 5 (Homo sapiens) (UniProt Q96PH1); assay: NOX5-dependent H2O2 signal modulators, primary screen, NOX inhibitor project, cell-based, HEK293-NOX5, Amplex Red fluorescence (AID 1161); details: HEK293-NOX5, ionomycin, 45 min, higher = more signal
Sequence of NADPH oxidase 5 (Homo sapiens) (Q96PH1 whole entry, looked up): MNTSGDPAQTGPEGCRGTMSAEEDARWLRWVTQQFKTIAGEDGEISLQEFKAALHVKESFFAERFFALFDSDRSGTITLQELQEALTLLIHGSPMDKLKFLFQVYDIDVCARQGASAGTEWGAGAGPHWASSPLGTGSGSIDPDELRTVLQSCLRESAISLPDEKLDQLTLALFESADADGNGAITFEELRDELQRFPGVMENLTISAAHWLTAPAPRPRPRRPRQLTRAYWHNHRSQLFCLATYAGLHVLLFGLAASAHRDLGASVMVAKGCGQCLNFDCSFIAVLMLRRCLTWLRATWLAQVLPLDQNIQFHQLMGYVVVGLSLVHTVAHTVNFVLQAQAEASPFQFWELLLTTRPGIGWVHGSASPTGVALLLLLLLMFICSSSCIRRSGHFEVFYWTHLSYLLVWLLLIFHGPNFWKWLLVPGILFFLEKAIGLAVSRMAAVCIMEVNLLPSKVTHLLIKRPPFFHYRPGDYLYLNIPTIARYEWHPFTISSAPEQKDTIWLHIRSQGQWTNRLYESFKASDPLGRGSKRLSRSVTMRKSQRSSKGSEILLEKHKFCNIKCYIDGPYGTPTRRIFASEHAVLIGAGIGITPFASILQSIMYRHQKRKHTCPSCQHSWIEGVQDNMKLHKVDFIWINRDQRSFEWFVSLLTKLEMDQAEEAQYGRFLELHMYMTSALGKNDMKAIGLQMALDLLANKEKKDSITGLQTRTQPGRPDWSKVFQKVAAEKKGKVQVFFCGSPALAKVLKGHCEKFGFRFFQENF

[11] = A549 cell viability effects, profiling panel, calcein-AM fluorescence, 48 h, basal (AID 1162); details: higher = more signal; note: test concentration not given here
[12] = adipocyte viability effects, profiling panel, cell-based, 3T3-L1 adipocytes, calcein-AM fluorescence, 48 h, basal (AID 1163); details: 3T3-L1 adipocytes viability, higher = more signal; note: test concentration not given here
[13] = HepG2 cell viability effects, profiling panel, calcein-AM fluorescence, 48 h, basal (AID 1164); details: higher = more signal; note: test concentration not given here
[14] = MM1S cell viability effects, profiling panel, calcein-AM fluorescence, 48 h, basal (AID 1165); details: higher = more signal;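 note: viability of MM1S multiple myeloma cells under basal unstimulated conditions; test concentration not given here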
[15] = basal RPMI8226 viability, no added stimulus, profiling panel, cell-based, calcein-AM fluorescence, 48 h, PK04 Diversity Set (AID 1166); details: RPMI8226 myeloma viability, higher = more signal;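 note: cells grown under basal conditions without added stimulus; test concentration not given here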
[16] = basal HepG2 mitochondrial membrane potential changes, profiling panel, cell-based, JC-1 fluorescence, 24 h, 100 nL compound (AID 1167); details: higher = more signal; note: test concentration not given here
[17] = basal 3T3-L1 adipocyte mitochondrial potential changes, profiling panel, cell-based, JC-1 fluorescence, 3T3-L1 adipocytes, 24 h, 100 nL compound (AID 1168); details: JC-1 mitochondrial fluorescence, higher = more signal, called active from +8 up or from −8 down; note: test concentration not given here
[18] = basal RPMI8226 mitochondrial membrane potential changes, profiling panel, cell-based, JC-1 fluorescence, 24 h, 100 nL compound (AID 1169); details: RPMI8226 myeloma, JC-1 mitochondrial potential fluorescence, higher = more signal; note: test concentration not given here
[19] = basal MM1S mitochondrial membrane potential changes, profiling panel, cell-based, JC-1 fluorescence, 24 h, 100 nL compound (AID 1170); details: higher = more signal; note: test concentration not given here
[20] = A549 lung cancer cell viability effects, profiling panel, resazurin fluorescence, 24 h, PK04 Diversity Set (AID 1171); details: higher = more signal, called active from +8 up or from −8 down; note: test concentration not given here

| Structure (SMILES) | z-score [1] | composite z-score [2] | z-score [3] | z-score [4] | z-score [5] | z-score [6] | z-score [7] | z-score [8] | z-score [9] | z-score [10] | z-score [11] | z-score [12] | z-score [13] | z-score [14] | z-score [15] | z-score [16] | z-score [17] | z-score [18] | z-score [19] | z-score [20] |
| --- | --- | --- | --- | --- | --- | --- | --- | --- | --- | --- | --- | --- | --- | --- | --- | --- | --- | --- | --- | --- |
| C=C(CC1([C@@H](NP(=O)(c2ccccc2)c2ccccc2)[C@H]2C[C@@H]2CCCC)CC1)c1ccccc1 | -1.67 (inactive) | 0.568 | 0.579 (inactive) | 0.495 (inactive) | 2.62 (inactive) | 0.935 (inactive) | 0.534 | -0.538 (inactive) | -0.988 (inactive) | -2.95 | -0.665 | -0.523 | -0.721 | -2.74 | -3.25 | -2.48 | -0.841 (inactive) | -0.968 | -1.92 | 4.95 (inactive) |
| C=CC1(C(=O)OC)CC=C(C(=O)OC)CC1 (stereo not given) | 0.2 (inactive) | 0.0262 | 0.655 (inactive) | -0.87 (inactive) | -1.3 (inactive) | -1.96 (inactive) | 0.674 | 0.379 (inactive) | -0.389 (inactive) | -0.0703 | 0.211 | 0.0237 | -0.287 | 0.835 | -0.0765 | 1.27 | 0.562 (inactive) | -0.093 | -1.42 | 0.45 (inactive) |
| COC(=O)C(CC#Cc1ccc2c(c1)[C@]1(C(=O)N2)[C@H](c2ccc(OCCO)cc2)N2[C@H](c3ccccc3)[C@H](c3ccccc3)OC(=O)[C@H]2[C@@H]1C(=O)N1CCc2cc(OC)c(OC)cc2C1)C(=O)OC | -0.339 (inactive) | 1.08 | 3.44 (inactive) | 1.89 (inactive) | 0.506 (inactive) | 0.754 (inactive) | -0.214 | 1.13 (inactive) | 0.632 (inactive) | 1.96 | 0.442 | 1.16 | 0.578 | -0.952 | -0.578 | -0.156 | -0.0627 (inactive) | -0.929 | -1.11 | 0.161 (inactive) |
| C#C[C@H](O[Si](C#Cc1ccc(Oc2ccccc2)cc1)(C(C)C)C(C)C)c1ccccc1 | -0.425 (inactive) | -0.104 | 0.353 (inactive) | 0.787 (inactive) | -2.03 (inactive) | -0.206 (inactive) | -0.305 | -1.03 (inactive) | -2.59 (inactive) | -3.04 | -2.21 | -1.19 | -1.48 | -3.02 | -4.16 | -3.3 | -0.805 (inactive) | -0.836 | -1.34 | -1.3 (inactive) |
| C=C[C@H](C)[C@@H](OC(=O)Nc1ccc(OC)cc1)c1ccc(O)c2ccccc12 | -0.368 (inactive) | 0.0903 | 3.54 (inactive) | 0.265 (inactive) | -0.122 (inactive) | 0.132 (inactive) | -0.751 | -5.53 (inactive) | -1.89 (inactive) | -0.55 | -1.17 | 0.323 | -1.54 | -2.78 | -4.12 | -3.42 | -1.19 (inactive) | -1.01 | -1.94 | -1.12 (inactive) |
| C[C@@]1([C@@H](NC(=O)c2ccc(-c3ccccc3)cc2)c2ccc(Cl)cc2)C[C@H]1C1CCCCC1 | -1.28 (inactive) | 0.284 | 15.8 (active) | 3.36 (inactive) | -0.0758 (inactive) | 1.11 (inactive) | -0.216 | -0.75 (inactive) | 0.205 (inactive) | 0.644 | -1.18 | -0.52 | -0.934 | -3.43 | -4.76 | -2.21 | -1.07 (inactive) | -0.902 | -2.73 | 0.602 (inactive) |
| CC(C)C(=C=CC[C@@H](O)c1ccc(OCCO)cc1)C[C@@H](O)c1ccccn1 | -0.197 (inactive) | -0.101 | 6.54 (inactive) | 0.977 (inactive) | 0.166 (inactive) | 0.479 (inactive) | -0.652 | 0.0116 (inactive) | 0.26 (inactive) | -0.124 | -0.343 | -1.03 | 0.411 | -0.473 | -0.3 | -0.737 | 0.00461 (inactive) | 0.0263 | -0.698 | -0.287 (inactive) |
| O=C1C[C@@](C(=O)NC2CC2)(c2ccc([N+](=O)[O-])cc2)[C@@H](c2ccc(CO)cc2I)N1C1CCCCC1 | -0.178 (inactive) | -0.034 | 16.5 (active) | 2.28 (inactive) | 3.03 (inactive) | 0.797 (inactive) | -0.552 | 1.37 (inactive) | 0.666 (inactive) | 2.04 | 0.147 | -0.536 | 0.522 | -1.77 | -1.17 | 0.575 | -0.604 (inactive) | -0.36 | -0.993 | 0.0067 (inactive) |
| C=CC[C@]1(C(=O)NCCCOC)N=C(c2ccc(OCCCO)cc2)O[C@H]1c1ccccc1CN=[N+]=[N-] | -0.653 (inactive) | 0.443 | 13.6 (active) | 1.21 (inactive) | 1.37 (inactive) | 0.424 (inactive) | -0.102 | 0.324 (inactive) | 0.649 (inactive) | -0.973 | 0.566 | 0.243 | 0.716 | -1.86 | -0.134 | 1.76 | -0.299 (inactive) | -1.25 | -0.142 | -0.0227 (inactive) |
